# What was measured:
# Test in all cases: DAPPL (digital affinity profiling via proximity ligation, sequencing); 10 mM Tris-HCl pH 7.5, 50 mM NaCl, 1 mM DTT, 4% glycerol, room temperature, 30 min; GST-TFs on glutathione beads, 16-mer random dsDNA library, 0.1% formaldehyde crosslink after washing; high values mean tight binding
# Conditions in all cases: protein: recombinant; tags: N-terminal GST; dsDNA, one strand shown
# [1] = molecular target: T1, ERF (Homo sapiens, UniProt P50548 1-548)
# T1 sequence: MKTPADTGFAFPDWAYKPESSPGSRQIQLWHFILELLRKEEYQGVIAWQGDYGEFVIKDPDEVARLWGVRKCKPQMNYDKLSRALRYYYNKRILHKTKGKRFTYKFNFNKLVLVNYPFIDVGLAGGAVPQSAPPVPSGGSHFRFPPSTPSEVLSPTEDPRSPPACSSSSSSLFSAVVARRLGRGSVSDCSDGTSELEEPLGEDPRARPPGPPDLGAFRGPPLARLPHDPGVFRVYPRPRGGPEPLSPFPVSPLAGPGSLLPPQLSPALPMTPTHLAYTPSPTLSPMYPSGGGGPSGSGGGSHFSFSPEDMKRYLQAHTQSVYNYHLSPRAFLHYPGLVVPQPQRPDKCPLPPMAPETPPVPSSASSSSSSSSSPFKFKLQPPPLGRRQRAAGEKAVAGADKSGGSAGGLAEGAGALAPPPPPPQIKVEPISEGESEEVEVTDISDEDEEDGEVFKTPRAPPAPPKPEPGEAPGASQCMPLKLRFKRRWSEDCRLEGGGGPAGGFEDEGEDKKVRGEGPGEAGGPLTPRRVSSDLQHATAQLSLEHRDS
# Outline: (§1)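 After expression in yeast as GST fusions, human transcription factors were bound to glutathione beads, DNA-barcoded and mixed with a tag-only sample. The pools were incubated with 200 nmole of a 16-mer random double-stranded DNA library in Tris/NaCl/DTT/glycerol buffer (30 min, room temperature), washed and crosslinked with 0.1% formaldehyde. Proximity ligation with BsaI/T4 ligase ran for 1 h at 37 °C, before PCR amplification and sequencing on an Illumina NextSeq500. Binding signal is a hexamer's read frequency for a factor divided by its frequency for the tag-only sample.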
# [2] = molecular target: T2, ETV3L (Homo sapiens, UniProt Q6ZN32 1-361)
# T2 sequence: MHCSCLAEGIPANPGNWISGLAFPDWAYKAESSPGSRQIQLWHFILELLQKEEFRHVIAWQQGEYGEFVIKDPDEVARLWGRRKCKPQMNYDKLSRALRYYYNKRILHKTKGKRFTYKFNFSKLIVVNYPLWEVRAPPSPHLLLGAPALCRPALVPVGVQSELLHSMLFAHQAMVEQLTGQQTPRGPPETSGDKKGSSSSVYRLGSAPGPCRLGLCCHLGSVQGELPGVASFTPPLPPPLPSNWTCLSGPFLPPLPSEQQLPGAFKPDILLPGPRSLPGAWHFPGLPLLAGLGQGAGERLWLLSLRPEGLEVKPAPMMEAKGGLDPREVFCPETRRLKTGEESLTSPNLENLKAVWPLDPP
# Outline: as §1
# [3] = molecular target: T3, ETS2 (Homo sapiens, UniProt P15036 1-469)
# T3 sequence: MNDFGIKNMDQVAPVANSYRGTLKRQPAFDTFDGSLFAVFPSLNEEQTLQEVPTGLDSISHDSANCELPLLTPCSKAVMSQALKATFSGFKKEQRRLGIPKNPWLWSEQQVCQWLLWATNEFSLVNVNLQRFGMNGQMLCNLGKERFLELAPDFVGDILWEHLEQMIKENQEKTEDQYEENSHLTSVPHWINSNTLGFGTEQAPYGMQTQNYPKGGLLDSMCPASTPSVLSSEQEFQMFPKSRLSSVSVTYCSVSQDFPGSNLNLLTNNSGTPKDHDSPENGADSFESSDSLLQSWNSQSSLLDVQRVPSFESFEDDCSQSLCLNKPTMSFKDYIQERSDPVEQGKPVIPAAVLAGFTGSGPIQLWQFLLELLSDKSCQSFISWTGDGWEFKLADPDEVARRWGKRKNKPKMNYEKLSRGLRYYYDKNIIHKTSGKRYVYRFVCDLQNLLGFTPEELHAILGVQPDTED
# Outline: as §1
# [4] = molecular target: T4, SPDEF (Homo sapiens, UniProt O95238 1-335)
# T4 sequence: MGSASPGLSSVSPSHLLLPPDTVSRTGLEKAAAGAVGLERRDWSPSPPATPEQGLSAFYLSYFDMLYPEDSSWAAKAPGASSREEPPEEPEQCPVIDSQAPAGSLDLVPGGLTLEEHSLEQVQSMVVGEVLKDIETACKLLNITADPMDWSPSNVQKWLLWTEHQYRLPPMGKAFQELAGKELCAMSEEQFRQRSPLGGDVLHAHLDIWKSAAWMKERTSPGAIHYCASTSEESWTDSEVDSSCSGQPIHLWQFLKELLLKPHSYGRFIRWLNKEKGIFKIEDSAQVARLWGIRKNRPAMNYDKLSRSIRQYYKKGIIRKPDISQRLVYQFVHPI
# Outline: as §1
# [5] = molecular target: T5, ETV7 (Homo sapiens, UniProt Q9Y603 1-341)
# T5 sequence: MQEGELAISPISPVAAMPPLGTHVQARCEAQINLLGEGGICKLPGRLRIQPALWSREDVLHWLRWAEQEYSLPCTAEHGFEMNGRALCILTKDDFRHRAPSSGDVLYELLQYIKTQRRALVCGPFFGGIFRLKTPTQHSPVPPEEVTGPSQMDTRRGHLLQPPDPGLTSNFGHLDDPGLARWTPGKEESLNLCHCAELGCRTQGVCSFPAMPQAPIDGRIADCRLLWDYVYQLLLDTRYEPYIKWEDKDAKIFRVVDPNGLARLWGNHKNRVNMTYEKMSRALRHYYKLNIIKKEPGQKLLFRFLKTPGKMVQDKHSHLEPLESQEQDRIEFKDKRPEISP
# Outline: as §1
# [6] = molecular target: T6, ELF5 (Homo sapiens, UniProt Q9UKW6-2 1-255)
# T6 sequence: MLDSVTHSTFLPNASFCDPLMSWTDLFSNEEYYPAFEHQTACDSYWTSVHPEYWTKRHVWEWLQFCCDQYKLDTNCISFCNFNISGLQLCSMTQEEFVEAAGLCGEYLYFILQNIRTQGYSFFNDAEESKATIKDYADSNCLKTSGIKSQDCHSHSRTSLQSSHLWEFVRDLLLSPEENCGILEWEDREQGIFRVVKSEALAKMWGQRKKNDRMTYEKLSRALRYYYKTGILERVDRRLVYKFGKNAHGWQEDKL
# Outline: as §1
# [7] = molecular target: T7, ETV3 (Homo sapiens, UniProt P41162-2 1-143)
# T7 sequence: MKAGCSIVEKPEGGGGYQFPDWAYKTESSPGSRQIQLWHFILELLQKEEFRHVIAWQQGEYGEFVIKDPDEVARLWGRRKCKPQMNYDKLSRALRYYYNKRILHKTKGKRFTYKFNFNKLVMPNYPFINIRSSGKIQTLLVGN
# Outline: as §1
# [8] = molecular target: ETV6 (Homo sapiens, UniProt P41212 1-452)
# Outline: as §1
# Sequence of ETV6 (P41212 whole entry): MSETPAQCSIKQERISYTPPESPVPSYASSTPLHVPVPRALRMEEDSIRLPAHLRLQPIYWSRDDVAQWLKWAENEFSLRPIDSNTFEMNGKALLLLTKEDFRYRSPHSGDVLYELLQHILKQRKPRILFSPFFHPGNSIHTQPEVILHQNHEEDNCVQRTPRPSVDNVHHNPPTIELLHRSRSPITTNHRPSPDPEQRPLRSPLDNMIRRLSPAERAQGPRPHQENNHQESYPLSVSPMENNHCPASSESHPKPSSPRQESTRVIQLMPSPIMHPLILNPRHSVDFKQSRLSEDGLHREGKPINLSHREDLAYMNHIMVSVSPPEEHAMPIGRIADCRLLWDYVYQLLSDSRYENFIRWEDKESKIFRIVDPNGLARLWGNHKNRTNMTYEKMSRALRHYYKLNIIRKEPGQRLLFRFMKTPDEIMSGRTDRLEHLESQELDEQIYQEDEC
Sequence,binding signal [1],binding signal [2],binding signal [3],binding signal [4],binding signal [5],binding signal [6],binding signal [7],binding signal [8]
TTGCAG,"1.24 fold enrichment (6-mer frequency, TF over GST control)","1.11 fold enrichment (6-mer frequency, TF over GST control)","1.19 fold enrichment (6-mer frequency, TF over GST control)","1.14 fold enrichment (6-mer frequency, TF over GST control)","1.13 fold enrichment (6-mer frequency, TF over GST control)","1.08 fold enrichment (6-mer frequency, TF over GST control)","1.1 fold enrichment (6-mer frequency, TF over GST control)","1.12 fold enrichment (6-mer frequency, TF over GST control)"
TATCTA,"1.27 fold enrichment (6-mer frequency, TF over GST control)","1.18 fold enrichment (6-mer frequency, TF over GST control)","1.26 fold enrichment (6-mer frequency, TF over GST control)","1.23 fold enrichment (6-mer frequency, TF over GST control)","1.26 fold enrichment (6-mer frequency, TF over GST control)","1.18 fold enrichment (6-mer frequency, TF over GST control)","1.29 fold enrichment (6-mer frequency, TF over GST control)","1.28 fold enrichment (6-mer frequency, TF over GST control)"
GCGTTC,"1.11 fold enrichment (6-mer frequency, TF over GST control)","1.15 fold enrichment (6-mer frequency, TF over GST control)","1.21 fold enrichment (6-mer frequency, TF over GST control)","1.02 fold enrichment (6-mer frequency, TF over GST control)","1.23 fold enrichment (6-mer frequency, TF over GST control)","1.03 fold enrichment (6-mer frequency, TF over GST control)","1.11 fold enrichment (6-mer frequency, TF over GST control)","1.12 fold enrichment (6-mer frequency, TF over GST control)"
CTGCGT,"1.13 fold enrichment (6-mer frequency, TF over GST control)","1.16 fold enrichment (6-mer frequency, TF over GST control)","1.15 fold enrichment (6-mer frequency, TF over GST control)","1.2 fold enrichment (6-mer frequency, TF over GST control)","1.23 fold enrichment (6-mer frequency, TF over GST control)","1.11 fold enrichment (6-mer frequency, TF over GST control)","1.13 fold enrichment (6-mer frequency, TF over GST control)","1.02 fold enrichment (6-mer frequency, TF over GST control)"
CTACAA,"1.05 fold enrichment (6-mer frequency, TF over GST control)","1.15 fold enrichment (6-mer frequency, TF over GST control)","1.16 fold enrichment (6-mer frequency, TF over GST control)","1.14 fold enrichment (6-mer frequency, TF over GST control)","1.01 fold enrichment (6-mer frequency, TF over GST control)","1.16 fold enrichment (6-mer frequency, TF over GST control)","1.1 fold enrichment (6-mer frequency, TF over GST control)","1.18 fold enrichment (6-mer frequency, TF over GST control)"
CCTGAA,"1.37 fold enrichment (6-mer frequency, TF over GST control)","1.35 fold enrichment (6-mer frequency, TF over GST control)","1.33 fold enrichment (6-mer frequency, TF over GST control)","1.48 fold enrichment (6-mer frequency, TF over GST control)","1.22 fold enrichment (6-mer frequency, TF over GST control)","1.5 fold enrichment (6-mer frequency, TF over GST control)","1.4 fold enrichment (6-mer frequency, TF over GST control)","1.27 fold enrichment (6-mer frequency, TF over GST control)"
TGACTC,"1.21 fold enrichment (6-mer frequency, TF over GST control)","1.21 fold enrichment (6-mer frequency, TF over GST control)","1.38 fold enrichment (6-mer frequency, TF over GST control)","1.27 fold enrichment (6-mer frequency, TF over GST control)","1.41 fold enrichment (6-mer frequency, TF over GST control)","1.28 fold enrichment (6-mer frequency, TF over GST control)","1.32 fold enrichment (6-mer frequency, TF over GST control)","1.28 fold enrichment (6-mer frequency, TF over GST control)"
ACGATA,"1.2 fold enrichment (6-mer frequency, TF over GST control)","1.18 fold enrichment (6-mer frequency, TF over GST control)","1.25 fold enrichment (6-mer frequency, TF over GST control)","1.13 fold enrichment (6-mer frequency, TF over GST control)","1.22 fold enrichment (6-mer frequency, TF over GST control)","1.09 fold enrichment (6-mer frequency, TF over GST control)","1.13 fold enrichment (6-mer frequency, TF over GST control)","1.18 fold enrichment (6-mer frequency, TF over GST control)"
GAACAC,"1.11 fold enrichment (6-mer frequency, TF over GST control)","1.18 fold enrichment (6-mer frequency, TF over GST control)","1.12 fold enrichment (6-mer frequency, TF over GST control)","1.26 fold enrichment (6-mer frequency, TF over GST control)","1.15 fold enrichment (6-mer frequency, TF over GST control)","1.17 fold enrichment (6-mer frequency, TF over GST control)","1.14 fold enrichment (6-mer frequency, TF over GST control)","1.13 fold enrichment (6-mer frequency, TF over GST control)"
CACTCG,"1.1 fold enrichment (6-mer frequency, TF over GST control)","1.11 fold enrichment (6-mer frequency, TF over GST control)","1.22 fold enrichment (6-mer frequency, TF over GST control)","1.04 fold enrichment (6-mer frequency, TF over GST control)","1.13 fold enrichment (6-mer frequency, TF over GST control)","1.05 fold enrichment (6-mer frequency, TF over GST control)","1.09 fold enrichment (6-mer frequency, TF over GST control)","1.1 fold enrichment (6-mer frequency, TF over GST control)"
ACAATG,"1.12 fold enrichment (6-mer frequency, TF over GST control)","1.03 fold enrichment (6-mer frequency, TF over GST control)","1.09 fold enrichment (6-mer frequency, TF over GST control)","1.03 fold enrichment (6-mer frequency, TF over GST control)","1.12 fold enrichment (6-mer frequency, TF over GST control)","1.08 fold enrichment (6-mer frequency, TF over GST control)","1.11 fold enrichment (6-mer frequency, TF over GST control)","1.06 fold enrichment (6-mer frequency, TF over GST control)"
TCCACG,"1.03 fold enrichment (6-mer frequency, TF over GST control)","1.18 fold enrichment (6-mer frequency, TF over GST control)","1.09 fold enrichment (6-mer frequency, TF over GST control)","1.1 fold enrichment (6-mer frequency, TF over GST control)","1.06 fold enrichment (6-mer frequency, TF over GST control)","1.04 fold enrichment (6-mer frequency, TF over GST control)","1.01 fold enrichment (6-mer frequency, TF over GST control)","1.06 fold enrichment (6-mer frequency, TF over GST control)"

# Reference: PMC7862700, “An all-to-all approach to the identification of sequence-specific readers for epigenetic DNA modifications on cytosine”
